# In PubChem BioAssay (NCI):
# This is part of a sample that, as a whole, favours compounds with a hit. Of some 79,000 tested, about 15% had one in any assay. Values without a mark were called inactive. Active and inactive are the calls of the source. Cut-off read from the data, not from the text of the source: active = growth inhibition above about 70%; inactive = the rest.
# What was measured:
# [1] = NCI Yeast Anticancer Drug Screen. Data for the mlh1 strain (AID 171);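 note: 0% = growth of vehicle-treated control cultures of the same strain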; conditions: S. cerevisiae mlh1 strain growth inhibition, stronger effect = higher value
# Summary of the method: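 Compounds are applied to a genetically altered yeast strain, and its growth is compared with that of vehicle-treated cultures to give percent inhibition.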
# [2] = NCI Yeast Anticancer Drug Screen. Data for the sgs1 strain (AID 173);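 note: 0% = growth of vehicle-only control cultures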; conditions: S. cerevisiae sgs1 mutant, stronger effect = higher value
# Summary of the method: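 Compounds applied to genetically altered yeast; growth compared with vehicle-treated cultures to give % inhibition.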
# [3] = NCI Yeast Anticancer Drug Screen. Data for the mlh1 rad18 strain (AID 175); conditions: S. cerevisiae mlh1 rad18 strain growth inhibition, stronger effect = higher value
# Summary of the method: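 Cells of a genetically altered yeast strain, deficient in DNA damage repair, were treated with compound. Their growth was then compared with that of vehicle-treated cultures to give inhibition.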
# [4] = NCI Yeast Anticancer Drug Screen. Data for the rad18 strain (AID 177); conditions: S. cerevisiae rad18 mutant growth inhibition, stronger effect = higher value
# Summary of the method: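 Compounds are applied to a repair-deficient yeast strain, and growth is compared with that of vehicle-treated cultures to give percent inhibition.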
# [5] = NCI Yeast Anticancer Drug Screen. Data for the wt1 strain (AID 149);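 note: 0% = growth of vehicle-treated wt1 cultures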; conditions: S. cerevisiae wt1 strain (SPY 50644) growth inhibition, stronger effect = higher value
# Summary of the method: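 Measured: growth of wt1 yeast under compound versus vehicle treatment, reported as inhibition.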
# [6] = NCI Yeast Anticancer Drug Screen. Data for the rad50EPP+ strain (AID 151);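 note: 0% = growth of vehicle-treated control cultures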; conditions: S. cerevisiae rad50 mutant strain, stronger effect = higher value
# Summary of the method: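 rad50EPP+ yeast treated with test compounds. Readout: growth vs vehicle control.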
# [7] = NCI Yeast Anticancer Drug Screen. Data for the mgt1 strain (AID 153); conditions: S. cerevisiae mgt1 mutant growth inhibition, stronger effect = higher value
# Summary of the method: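 Growth inhibition relative to vehicle controls was scored for the mgt1 yeast strain after compound exposure.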
# [8] = NCI Yeast Anticancer Drug Screen. Data for the rad50 strain (AID 155);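 note: 0% = growth of vehicle-only cultures of the same strain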; conditions: S. cerevisiae rad50 strain growth inhibition, stronger effect = higher value
# Summary of the method: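 Growth of the mutant yeast was measured after compound exposure and referenced to vehicle-treated cultures.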
# [9] = NCI Yeast Anticancer Drug Screen. Data for the mec2-1 strain (AID 157); conditions: S. cerevisiae mec2-1 strain, stronger effect = higher value
# Summary of the method: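 Growth inhibition is read against vehicle-treated controls after compound exposure of the mec2-1 yeast strain, which is defective in DNA damage repair or cell cycle control.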
# [10] = NCI Yeast Anticancer Drug Screen. Data for the rad14 strain (AID 159);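 note: 0% = growth of vehicle-treated control cultures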; conditions: S. cerevisiae rad14 strain growth inhibition, stronger effect = higher value
# Summary of the method: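 Here, inhibition of yeast growth was measured after compound exposure, using a strain with a genetic defect in DNA damage repair and vehicle-treated cultures as the reference.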
# [11] = NCI Yeast Anticancer Drug Screen. Data for the sgs1 mgt1 strain (AID 161);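 note: 0% = growth of cultures given vehicle only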; conditions: S. cerevisiae sgs1 mgt1 strain, stronger effect = higher value
# Summary of the method: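 This yeast growth screen uses a strain with defined DNA-repair lesions; compound-treated growth is compared with vehicle-treated growth.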
# [12] = NCI Yeast Anticancer Drug Screen. Data for the CLN2oe strain (AID 163);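 note: 0% = growth of vehicle-only control cultures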; conditions: S. cerevisiae CLN2oe strain, stronger effect = higher value
# Summary of the method: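 Compound-treated yeast; growth vs vehicle ctrl = % inhibition. Genetically altered strain (cell-cycle control).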
# [13] = NCI Yeast Anticancer Drug Screen. Data for the cln2 rad14 strain (AID 165);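 note: 0% = growth equal to vehicle treated cultures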; conditions: S. cerevisiae cln2 rad14 strain, stronger effect = higher value
# Summary of the method: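 Growth inhibition, relative to vehicle-treated controls, is the read-out. The test organism is a yeast strain with defined genetic alterations, cln2 rad14.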
# [14] = NCI Yeast Anticancer Drug Screen. Data for the bub3 strain (AID 167); conditions: S. cerevisiae bub3 mutant strain, stronger effect = higher value
# Summary of the method: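 Whole-cell yeast assay. The mutant strain was incubated with compounds, and growth inhibition was determined by comparison with vehicle-treated cells.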
# [15] = NCI Yeast Anticancer Drug Screen. Data for the wt2 strain (AID 169);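 note: 0% = growth of vehicle-treated yeast cultures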; conditions: S. cerevisiae wt2 strain growth inhibition, stronger effect = higher value
# Summary of the method: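 Compound exposure of yeast; growth compared with vehicle controls; inhibition reported.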
# [16] = at 5.0 µM (retest, dose inferred, filed as 0.5)
# [17] = at 50.0 µM (retest, dose inferred, filed as 5.0)
smiles,measurement,setting,value
CCOC(=O)C(NC(=O)c1ccccc1)[CH](c1ccccc1)[Sn]([c]1ccccc1)([c]1ccccc1)[c]1ccccc1 (stereo unspecified),growth inhibition,[1]; at 1.2 µM,0%
same,growth inhibition,[1]; at 3.7 µM,0%
same,growth inhibition,[1]; at 11.0 µM,0%
same,growth inhibition,[1]; at 33.0 µM,17%
same,growth inhibition,[1]; at 100.0 µM,96% (active)
same,growth inhibition,[2]; at 1.2 µM,1%
same,growth inhibition,[2]; at 3.7 µM,4%
same,growth inhibition,[2]; at 11.0 µM,4%
same,growth inhibition,[2]; at 33.0 µM,34%
same,growth inhibition,[2]; at 100.0 µM,94% (active)
same,growth inhibition,[3]; [16],-5%
same,growth inhibition,[3]; [17],79% (active)
same,growth inhibition,[3]; at 50.0 µM,98% (active)
same,growth inhibition,[4]; at 1.2 µM,-1%
same,growth inhibition,[4]; at 3.7 µM,5%
same,growth inhibition,[4]; at 11.0 µM,0%
same,growth inhibition,[4]; at 33.0 µM,45%
same,growth inhibition,[4]; at 100.0 µM,94% (active)
Nc1ccc2ncc(Nc3ccc(Cl)c(Cl)c3)nc2c1,growth inhibition,[5]; at 1.2 µM,-19%
same,growth inhibition,[5]; at 3.7 µM,1%
same,growth inhibition,[5]; at 11.0 µM,49%
same,growth inhibition,[5]; at 33.0 µM,95% (active)
same,growth inhibition,[5]; at 100.0 µM,96% (active)
same,growth inhibition,[6]; at 1.2 µM,-11%
same,growth inhibition,[6]; at 3.7 µM,-6%
same,growth inhibition,[6]; at 11.0 µM,11%
same,growth inhibition,[6]; at 33.0 µM,37%
same,growth inhibition,[6]; at 100.0 µM,59%
same,growth inhibition,[7]; at 1.2 µM,-32%
same,growth inhibition,[7]; at 3.7 µM,-27%
same,growth inhibition,[7]; at 11.0 µM,69%
same,growth inhibition,[7]; at 33.0 µM,96% (active)
same,growth inhibition,[7]; at 100.0 µM,97% (active)
same,growth inhibition,[8]; at 1.2 µM,3%
same,growth inhibition,[8]; at 3.7 µM,10%
same,growth inhibition,[8]; [16],1%
same,growth inhibition,[8]; at 11.0 µM,70% (active)
same,growth inhibition,[8]; at 33.0 µM,96% (active)
same,growth inhibition,[8]; [17],95% (active)
same,growth inhibition,[8]; at 50.0 µM,85% (active)
same,growth inhibition,[8]; at 100.0 µM,96% (active)
same,growth inhibition,[9]; at 1.2 µM,-6%
same,growth inhibition,[9]; at 3.7 µM,-16%
same,growth inhibition,[9]; [16],28%
same,growth inhibition,[9]; at 11.0 µM,53%
same,growth inhibition,[9]; at 33.0 µM,96% (active)
same,growth inhibition,[9]; [17],98% (active)
same,growth inhibition,[9]; at 50.0 µM,86% (active)
same,growth inhibition,[9]; at 100.0 µM,97% (active)
same,growth inhibition,[10]; at 1.2 µM,-20%
same,growth inhibition,[10]; at 3.7 µM,-9%
same,growth inhibition,[10]; at 11.0 µM,73% (active)
same,growth inhibition,[10]; at 33.0 µM,97% (active)
same,growth inhibition,[10]; at 100.0 µM,96% (active)
same,growth inhibition,[11]; [16],12%
same,growth inhibition,[11]; [17],95% (active)
same,growth inhibition,[11]; at 50.0 µM,89% (active)
same,growth inhibition,[12]; at 1.2 µM,-17%
same,growth inhibition,[12]; at 3.7 µM,-6%
same,growth inhibition,[12]; at 11.0 µM,69%
same,growth inhibition,[12]; at 33.0 µM,97% (active)
same,growth inhibition,[12]; at 100.0 µM,97% (active)
same,growth inhibition,[13]; [16],42%
same,growth inhibition,[13]; [17],95% (active)
same,growth inhibition,[13]; at 50.0 µM,73.7% (active)
same,growth inhibition,[14]; at 1.2 µM,-13%
same,growth inhibition,[14]; at 3.7 µM,-3%
same,growth inhibition,[14]; [16],44%
same,growth inhibition,[14]; at 11.0 µM,54%
same,growth inhibition,[14]; at 33.0 µM,96% (active)
same,growth inhibition,[14]; [17],97% (active)
same,growth inhibition,[14]; at 50.0 µM,87.2% (active)
same,growth inhibition,[14]; at 100.0 µM,96% (active)
same,growth inhibition,[15]; at 1.2 µM,-15%
same,growth inhibition,[15]; at 3.7 µM,0%
same,growth inhibition,[15]; at 11.0 µM,57%
same,growth inhibition,[15]; at 33.0 µM,97% (active)
same,growth inhibition,[15]; at 100.0 µM,97% (active)
same,growth inhibition,[1]; at 1.2 µM,-4%
same,growth inhibition,[1]; at 3.7 µM,4%
same,growth inhibition,[1]; at 11.0 µM,75% (active)
same,growth inhibition,[1]; at 33.0 µM,96% (active)
same,growth inhibition,[1]; at 100.0 µM,97% (active)
same,growth inhibition,[2]; at 1.2 µM,0%
same,growth inhibition,[2]; at 3.7 µM,17%
same,growth inhibition,[2]; at 11.0 µM,78% (active)
same,growth inhibition,[2]; at 33.0 µM,97% (active)
same,growth inhibition,[2]; at 100.0 µM,97% (active)
same,growth inhibition,[4]; at 1.2 µM,-13%
same,growth inhibition,[4]; at 3.7 µM,-9%
same,growth inhibition,[4]; at 11.0 µM,11%
same,growth inhibition,[4]; at 33.0 µM,97% (active)
same,growth inhibition,[4]; at 100.0 µM,98% (active)
Cc1ccnc(NS(=O)(=O)c2ccc(Nc3c4ccccc4nc4ccccc34)cc2)n1,growth inhibition,[5]; at 1.2 µM,14%
same,growth inhibition,[5]; at 3.7 µM,20%
same,growth inhibition,[5]; at 11.0 µM,21%
same,growth inhibition,[5]; at 33.0 µM,48%
same,growth inhibition,[5]; at 100.0 µM,76% (active)
same,growth inhibition,[6]; at 1.2 µM,30%
same,growth inhibition,[6]; at 3.7 µM,41%
same,growth inhibition,[6]; at 11.0 µM,64%
same,growth inhibition,[6]; at 33.0 µM,73% (active)
same,growth inhibition,[6]; at 100.0 µM,74% (active)
same,growth inhibition,[7]; at 1.2 µM,37%
same,growth inhibition,[7]; at 3.7 µM,33%
same,growth inhibition,[7]; at 11.0 µM,54%
same,growth inhibition,[7]; at 33.0 µM,66%
same,growth inhibition,[7]; at 100.0 µM,84% (active)
same,growth inhibition,[8]; at 1.2 µM,50%
same,growth inhibition,[8]; at 3.7 µM,79% (active)
same,growth inhibition,[8]; [16],77% (active)
same,growth inhibition,[8]; at 11.0 µM,90% (active)
same,growth inhibition,[8]; at 33.0 µM,91% (active)
same,growth inhibition,[8]; [17],90% (active)
same,growth inhibition,[8]; at 50.0 µM,84.8% (active)
same,growth inhibition,[8]; at 100.0 µM,88% (active)
same,growth inhibition,[9]; at 1.2 µM,18%
same,growth inhibition,[9]; at 3.7 µM,32%
same,growth inhibition,[9]; [16],15%
same,growth inhibition,[9]; at 11.0 µM,45%
same,growth inhibition,[9]; at 33.0 µM,76% (active)
same,growth inhibition,[9]; [17],77% (active)
same,growth inhibition,[9]; at 50.0 µM,71.2% (active)
same,growth inhibition,[9]; at 100.0 µM,83% (active)
same,growth inhibition,[10]; at 1.2 µM,10%
same,growth inhibition,[10]; at 3.7 µM,10%
same,growth inhibition,[10]; at 11.0 µM,26%
same,growth inhibition,[10]; at 33.0 µM,58%
same,growth inhibition,[10]; at 100.0 µM,81% (active)
same,growth inhibition,[11]; [16],14%
same,growth inhibition,[11]; [17],74% (active)
same,growth inhibition,[11]; at 50.0 µM,77.6% (active)
same,growth inhibition,[12]; at 1.2 µM,13%
same,growth inhibition,[12]; at 3.7 µM,1%
same,growth inhibition,[12]; at 11.0 µM,14%
same,growth inhibition,[12]; at 33.0 µM,39%
same,growth inhibition,[12]; at 100.0 µM,60%
same,growth inhibition,[13]; [16],17%
same,growth inhibition,[13]; [17],35%
same,growth inhibition,[13]; at 50.0 µM,35.5%
same,growth inhibition,[14]; at 1.2 µM,-12%
same,growth inhibition,[14]; at 3.7 µM,-21%
same,growth inhibition,[14]; [16],26%
same,growth inhibition,[14]; at 11.0 µM,-20%
same,growth inhibition,[14]; at 33.0 µM,30%
same,growth inhibition,[14]; [17],44%
same,growth inhibition,[14]; at 50.0 µM,76.2% (active)
same,growth inhibition,[14]; at 100.0 µM,63%
same,growth inhibition,[15]; at 1.2 µM,-10%
same,growth inhibition,[15]; at 3.7 µM,-18%
same,growth inhibition,[15]; at 11.0 µM,-3%
same,growth inhibition,[15]; at 33.0 µM,44%
same,growth inhibition,[15]; at 100.0 µM,74% (active)
same,growth inhibition,[1]; at 1.2 µM,37%
same,growth inhibition,[1]; at 3.7 µM,33%
same,growth inhibition,[1]; at 11.0 µM,54%
same,growth inhibition,[1]; at 33.0 µM,66%
same,growth inhibition,[1]; at 100.0 µM,84% (active)
same,growth inhibition,[2]; at 1.2 µM,24%
same,growth inhibition,[2]; at 3.7 µM,26%
same,growth inhibition,[2]; at 11.0 µM,43%
same,growth inhibition,[2]; at 33.0 µM,69%
same,growth inhibition,[2]; at 100.0 µM,86% (active)
same,growth inhibition,[3]; [16],26%
same,growth inhibition,[3]; [17],74% (active)
same,growth inhibition,[3]; at 50.0 µM,37.7%
same,growth inhibition,[4]; at 1.2 µM,16%
same,growth inhibition,[4]; at 3.7 µM,19%
same,growth inhibition,[4]; at 11.0 µM,36%
same,growth inhibition,[4]; at 33.0 µM,65%
same,growth inhibition,[4]; at 100.0 µM,79% (active)
